Among the data in PubChem BioAssay (NCATS) are efficacy, outcome and AC50 values, retold here.

Unmarked numbers belong to inactive results. For part of these data: Measured potencies and affinities stand elsewhere. The source made the active and inactive calls. No rule for the calls is given here.

For assay [1] the following is noted: Ebola virus entry assay, green fluorescence channel.
For assay [2] the following is noted: Ebola virus entry assay, blue channel fluorescence.
The conditions of assay [3]: Ebola virus entry assay, ratio channel.
The conditions of assay [4]: Ebola virus entry assay, green channel fluorescence.
The conditions of assay [5]: Ebola virus entry assay, reporter ratio channel; Channel type: primary.
For assay [6] the following is noted: Ebola virus entry assay, blue channel (ratio component).
For efficacy in this document: 0% is about no effect.

`O=C(O)[C@H](O)[C@@H](O)[C@H](O[C@@H]1O[C@H](CO)[C@H](O)[C@H](O)[C@H]1O)[C@H](O)CO`: the efficacy in assay [1] is 24.3%. For the same molecule, the molecule was called inactive in assay [2], in assay [3], in assay [4], in assay [5] and in assay [6].

In the case of `CC(C)c1cc2c(cc1S(=O)(=O)O)[C@@]1(C)CCC[C@@](C)(C(=O)O)[C@@H]1CC2`, the efficacy in assay [1] was -15.6%. In addition, the molecule was classed as inactive in assay [2], in assay [3], in assay [4], in assay [5] and in assay [6].

In the case of `CCC1NC(=O)c2cc(S(N)(=O)=O)c(Cl)cc2N1` (centres undefined), the efficacy in assay [1] was -10.3%. Moreover, the call in assay [2], in assay [3], in assay [4], in assay [5] and in assay [6] was inactive.

As for `CCN(CC)CC1CCCCN1CC(=O)N1c2ccccc2C(=O)Nc2cccnc21` (centres undefined), in assay [1], the efficacy was 31.3%. For the same molecule, the molecule was called inactive in assay [2], in assay [3], in assay [4], in assay [5] and in assay [6].

As for `CCCCCCCCCCCCOCCOCCOCCOCCOCCOCCOCCOCCOCCO`, the efficacy in assay [1] is -12.9%. Moreover, the call in assay [2], in assay [3], in assay [4], in assay [5] and in assay [6] was inactive.

As to `CCOC(=O)c1ccc(NC(=O)CN2CCCCC2)cc1`, the efficacy in assay [1] is -17.3%. For the same molecule, the call in assay [2], in assay [3], in assay [4], in assay [5] and in assay [6] was inactive.

As for `CC(=O)OC/C=C(C)/C=C/C=C(C)/C=C/C1=C(C)CCCC1(C)C`, in assay [1], the efficacy was -18.2%. Also, the molecule was classed as inactive in assay [2], in assay [3], in assay [4], in assay [5] and in assay [6].

Take `CCCOC(=O)c1ccc(N)cc1`: the efficacy in assay [1] was 7.92%. Besides, the molecule was called inactive in assay [2], in assay [3], in assay [4], in assay [5] and in assay [6].

Regarding `C[C@@H]1CC[C@@]2(OC1)O[C@H]1C[C@H]3[C@@H]4CC[C@H]5C[C@@H](O)CC[C@]5(C)[C@H]4CC(=O)[C@]3(C)[C@H]1[C@@H]2C`, the efficacy in assay [1] is 21.9%. Also, the call in assay [2], in assay [3], in assay [4], in assay [5] and in assay [6] was inactive.

With `CN1C[C@@H](NS(=O)(=O)N(C)C)C[C@@H]2c3cccc4c3c(cn4C)C[C@H]21`, the efficacy in assay [1] is 31.9%. For the same molecule, the molecule was called inactive in assay [2], in assay [3], in assay [4] and in assay [6]. The concentration at half-maximal activity (AC50) in assay [5] is 39.8 µM (active).

As for `NS(=O)(=O)c1cc2c(cc1Cl)NC(CSCc1ccccc1)=NS2(=O)=O`, the efficacy in assay [1] is 11.6%. For the same molecule, the outcome in assay [2], in assay [3], in assay [4], in assay [5] and in assay [6] was inactive.

Consider `CC(C)(Oc1ccc(CCNC(=O)c2ccc(Cl)cc2)cc1)C(=O)O`, for which, in assay [1], the efficacy was -16.5%. Also, the result in assay [2], in assay [3], in assay [4], in assay [5] and in assay [6] was inactive.

Consider `CC1(C)[C@@H](OC(=O)CCC(=O)O)CC[C@]2(C)[C@H]3C(=O)C=C4[C@@H]5C[C@@](C)(C(=O)O)CC[C@]5(C)CC[C@@]4(C)[C@]3(C)CC[C@@H]12`, for which, in assay [1], the efficacy is 12.7%. Also, the outcome in assay [2], in assay [3], in assay [4], in assay [5] and in assay [6] was inactive.

Turning to `Cc1ccc(C(C)OC(=O)C2(C)CCC(C(=O)O)C2(C)C)cc1` (centres undefined), the efficacy in assay [1] was 24.8%. Also, the molecule was classed as inactive in assay [2], in assay [3], in assay [4], in assay [5] and in assay [6].

`CCOC(=O)C(=O)c1csc(NC=O)n1`: the efficacy in assay [1] was -15.8%. The molecule was classed as inactive in assay [2], in assay [3], in assay [4], in assay [5] and in assay [6].

As for `CCN(Cc1ccc(Cl)nc1)/C(=C/[N+](=O)[O-])NC`, in assay [1], the efficacy is -11.7%. The molecule was classed as inactive in assay [2], in assay [3], in assay [4], in assay [5] and in assay [6].

On to `O=c1[nH]c(=O)c2ccccc2o1`, for which the efficacy in assay [1] was 15%. The molecule was called inactive in assay [2], in assay [3], in assay [4], in assay [5] and in assay [6].

`FC(F)(F)C(Cl)Br` (centres undefined): the efficacy in assay [1] was 31.6%. The result in assay [2], in assay [3], in assay [4], in assay [5] and in assay [6] was inactive.

As to `O=C1O[C@H]([C@@H](O)CO)C(O)=C1O`, in assay [1], the efficacy is -34.4%. Besides, the call in assay [2], in assay [3], in assay [4], in assay [5] and in assay [6] was inactive.

In the case of `CCOC(=O)[C@@](C)(N)Cc1ccc(O)c(O)c1`, in assay [1], the efficacy was 38.1%. For the same molecule, the molecule was called inactive in assay [2], in assay [3], in assay [4], in assay [5] and in assay [6].

In the case of `C/C=C/C(=O)N(CC)c1ccccc1C`, the efficacy in assay [1] was 23.4%. In addition, the call in assay [2], in assay [3], in assay [4], in assay [5] and in assay [6] was inactive.

For `CNC(=O)CN(CCN(CCN(CC(=O)[O-])CC(=O)NC)CC(=O)[O-])CC(=O)[O-].O.[Gd+3]`, the efficacy in assay [1] is -24.9%. In addition, the result in assay [2], in assay [3], in assay [4], in assay [5] and in assay [6] was inactive.

In the case of `CCN(CC)C(=O)N1CCN(C)CC1`, in assay [1], the efficacy was -16.8%. Also, the molecule was classed as inactive in assay [2], in assay [3], in assay [4], in assay [5] and in assay [6].

Regarding `C[C@]12C=CC(=O)C=C1CC[C@@H]1[C@@H]2CC[C@@]2(C)[C@H]1CC[C@]2(C)O`, the efficacy in assay [1] is -14%. The molecule was called inactive in assay [2], in assay [3], in assay [4], in assay [5] and in assay [6].

In the case of `O=C(CCCCCCCCC#CI)Oc1ccccc1`, in assay [1], the efficacy is -20.5%. The call in assay [2], in assay [3], in assay [4], in assay [5] and in assay [6] was inactive.

Turning to `Nc1ccn([C@H]2CC[C@@H](CO)O2)c(=O)n1`, the efficacy in assay [1] is -13.2%. Moreover, the molecule was classed as inactive in assay [2], in assay [3], in assay [4], in assay [5] and in assay [6].

Regarding `N[C@H](Cc1c[nH]c2ccccc12)C(=O)O`, the efficacy in assay [1] is 29.9%. Further, the molecule was classed as inactive in assay [2], in assay [3], in assay [4], in assay [5] and in assay [6].

For the molecule `C[N+](C)(C)CCCCCCCCCC[N+](C)(C)C`, the efficacy in assay [1] was -18%. Also, the molecule was classed as inactive in assay [2], in assay [3], in assay [4], in assay [5] and in assay [6].

`CCN(CC)CC(=O)OCC(=O)[C@@]1(O)CC[C@H]2[C@@H]3CCC4=CC(=O)CC[C@]4(C)[C@H]3[C@@H](O)C[C@@]21C`: the efficacy in assay [1] is 17.3%. In addition, the molecule was classed as inactive in assay [2], in assay [3], in assay [4], in assay [5] and in assay [6].
